For eleven compounds, outcome and AC50 results are on record in PubChem BioAssay (EPA / NIEHS).

SMILES strings stand for the structures. Activity calls are given as the source filed them. Rule for the calls: active = hit-call score of the fitted dose curve at least 0.9, where 1 is the maximum; inactive = score below 0.9.

The experiment deals with SRD5A2 (gene 6716). In words: CCTE_Deisenroth_5AR_NBTE_ratio: CCTE's 5alpha-reductase NanoBRET Target Engagement Assay - Ratio, Deisenroth Lab (AID 2284322). The following applies: actives raise or lower the signal. The method, then:
CCTE_Deisenroth_5AR NBTE (5alpha-reductase NanoBRET Target Engagement Assay) is a cell-based, single-readout assay that uses HEK293T, a human kidney cell line, with measurements taken at 5 hours after chemical dosing in a 384 well plate. This assay includes a primary and secondary screen as well as an autofluorscence screen.CCTE_Deisenroth_5AR NBTE_ratio is one of four assay components calculated from the CCTE_Deisenroth_5AR NBTE assay. It is designed to measure the ratio of target acceptor fluorophore resonance to donor bioluminescent signals.Data from the assay component CCTE_Deisenroth_5AR NBTE_ratio was analyzed into 1 assay endpoint. This assay endpoint, CCTE_Deisenroth_5AR NBTE_ratio, was analyzed with bidirectional fitting relative to DMSO as the negative control and baseline of activity. Using a type of inducible reporter, gain or loss-of-signal activity can be used to understand changes in 5alpha-reductase catalytic function. Furthermore, this assay endpoint can be referred to as a primary readout. To generalize the intended target to other relatable targets, this assay endpoint is annotated to the misc protein intended target family, where the subfamily is 5-alpha reductase.
For transient expression of the SRD5A2-NanoLuc fusion protein, HEK293T cells are reverse transfected with pNLF1-C-SRD5A2 expression vector and incubated for 20 hours to facilitate fusion protein expression. For assay setup, 384-well non-binding surface (NBS) microplates are pre-dispensed with test chemical across an 8-point concentration series (10 nM - 29.9 uM) with two technical replicates per run. Cell suspensions are dispensed into the microplates and incubated with test chemical for a duration of three hours. Following pre-incubation with test chemical, the testosterone tracer is dispensed into each well and incubated an additional two hours. The total incubation period with test chemical is five hours, with testosterone tracer added the final two hours to reach target engagement equilibrium. For the NanoBRET endpoint measurements, a solution of Nano-Glo substrate and extracellular NanoLuc inhibitor solution is added to each test well and immediately scanned on a plate reader configured with multichromatic emission settings for donor luminescence ([…]) and acceptor fluorescence ([…]). DMSO solvent controls are included as baseline control. Plate-matched samples are run with mock tracer conditions or testosterone tracer to discriminate any potential non-specific substrate interference.
`COc1ccc(C)cc1N`: the result was inactive. Consider `O=c1c(O)c(-c2ccc(O)c(O)c2)oc2cc(O)cc(O)c12`, for which the result was inactive. On the same count and under the same terms, for `CCCCOC(=O)CCCCCCCCC(=O)OCCCC` the value was “inactive”. For `CCCCC(CC)COC(=O)CC(C(=O)OCC(CC)CCCC)S(=O)(=O)O` (stereo unspecified), the AC50 (as a rule, the concentration giving half of the maximal activity seen) was 75.3 µM (active).

Turning to `COc1cc(-c2nc(NC(=O)c3cc4cc(C)cc(C)c4n3CC(=O)O)sc2CCC2CCCCC2)c(OC)cc1Cl`, the AC50 was 26.3 µM (active). As to `CCCCCCCCCCC`, the outcome was inactive.

As to `COc1cc(S(=O)(=O)O)c(C)cc1N=Nc1c(O)ccc2cc(S(=O)(=O)O)ccc12`, the AC50 was 60.2 µM (active).

`CC=Cc1ccc(O)c(OC)c1`: the outcome was inactive.

As for `C1CCC(SSC2CCCCC2)CC1`, the outcome was inactive. On the same count and under the same terms, for `OC[C@@H](O)[C@@H](O)[C@H](O)[C@H](O)CO` the value was “inactive”; for `Oc1ccc2ccccc2c1N=Nc1ccccc1`, “inactive”.
